The values below come from PubChem BioAssay AID1259240 (Keith Lab, Institute of Cancer Science, University of …, 2017).

SMILES strings stand for the structures. Unmarked numbers belong to inactive results. Calls of active or inactive are those of the source. No stated cut-off is given here; in the data, active means fold change mostly below about -2 (no sharp cut-off); inactive means mostly above about -1.8.

A short description of the experiment: modulation of TERT promoter-driven luciferase – cell-based, luciferase reporter, human, primary screen (AID 1259240). As to conditions: A2780 TERT promoter luciferase reporter, 16 h; at 20 µM, fold versus average of vehicle-only wells.
For the molecule `C=CCOc1ccc(-c2nc3s/c(=C\c4cccc(OC(C)=O)c4)c(=O)n3n2)cc1`, the fold change was 1.2.
Same read-out and setting: the same measure for `NC(=O)c1c(NC(=O)CN2C(=O)c3ccccc3S2(=O)=O)sc2c1CCCC2`: 1.23; for `Clc1ccc(Nc2c(-c3c[nH]c4ccccc34)nc3cnccn23)cc1`: -1.4.
With `COc1ccc(-c2nc(CSc3nc4c(c(=O)[nH]3)CCC4)c(C)o2)cc1`, the result was inactive.
For the molecule `Cc1sc(-c2c(C#N)c(N)nc3c2CCCC3)cc1Br`, the fold change was -4.77 (active).
The same measure, in the same setting: the same measure for `CCOC(=O)c1sc2nccc3c2c1N=CN3c1ccccc1`: -1.96.
Same read-out and setting: under `O=C(Nc1cccc(F)c1)C1CCCN(S(=O)(=O)c2cnc[nH]2)C1` (stereo not given) stands 1.26; under `COc1ccc(-c2cc3ccccc3n2CC(O)CN2CCN(CCO)CC2)cc1` (stereo not given), -1.49.
Same read-out and setting: under `CCc1nc2c(cnn2-c2ccc(F)cc2)c(=O)n1-c1ccc(OC)c(Cl)c1` stands 1.04.
Turning to `Cc1ccccc1N1CC(O)(c2ccccc2)[N+]2=C1SCCC2` (stereo not given), the fold change is -1.05.
Same read-out and setting: under `COC(=O)CCn1nc(-c2ccc(Cl)cc2)c2ccccc2c1=O` stands -1.07.
Still for that read-out and setting: under `Cc1ccn2c(NC(=O)CC(C)C)c(-c3ccc(F)cc3)nc2c1` stands -2.38 (active); under `CCOC(=O)Cc1nnc2c(Nc3ccccc3Cl)nc3nonc3n12`, -1.8.
Same read-out and setting: the same measure for `CC(C)(C)c1ccc(OCc2nc(-c3ccncc3)no2)c(Br)c1`: -1.23; for `O=C(O)CN1C(=O)/C(=C/c2ccc(SCc3ccccc3)o2)SC1=S`: 1.04; for `CC(=O)N1CCC(N(C(=O)Nc2ccc(F)cc2)C2CCCC2)CC1`: -1.02.
Regarding `CC(C)c1ccc(NC(=O)Nc2ccc3snnc3c2)cc1`, the fold change was -1.62.
Consider `CNC(=O)c1ccc(-c2nn(C)c(=O)c3ccccc23)cc1`, for which the fold change was -1.06.
Still for that read-out and setting: the same measure for `O=C(Nc1ccc(F)c(F)c1)C1CCCN1S(=O)(=O)c1cccc2nsnc12` (stereo not given): -1.3; for `CCOC(=O)C1=C(CS(=O)(=O)c2ccc(C)cc2)NC(=O)NC1c1ccc(OC)cc1OC` (stereo not given): -1.29.
Same read-out and setting: under `Cc1cc(C(F)(F)F)nc(Nc2nc3ccccc3o2)n1` stands -1.19; under `CCN1CCN(C(=O)CN2C(=O)COc3ccc(S(=O)(=O)N4CCC(C)CC4)cc32)CC1`, 1.16; under `CN(CC(=O)NC1CCCc2ccccc21)S(=O)(=O)c1ccc2c(c1)CCC(=O)N2` (stereo not given), 1.18.
Regarding `O=C(Cc1ccc(NC2=NC3CS(=O)(=O)CC3S2)cc1)Nc1ccc(F)cc1` (stereo not given), the fold change is -1.7.
For the molecule `CCN(CC)CCNc1nc2c(c(=O)[nH]c(=O)n2C)n1Cc1cccc(C)c1`, the fold change was -1.42.
Same read-out and setting: the same measure for `COc1ccc(C2C3C(=O)N(C(C)C)C(=O)C3ON2c2ccc(Cl)cc2)cc1` (stereo not given): -1.62; for `O=C(Cn1c(=O)oc2cc(S(=O)(=O)NC3CCCC3)ccc21)NC1CCCCCCC1`: 1.01; for `COC(=O)c1ccc(C2Oc3c(OC)cccc3C3CC(c4cccs4)=NN32)cc1` (stereo not given): -1.08.
On the same count and under the same terms, under `O=c1cc(-c2cc(Br)cc3c2OCOC3)oc2ccccc12` stands -1.26; under `CCn1c(NCc2ccc(Cl)cc2)nc2ccccc21`, 1.05; under `O=C1CC(c2cc(Br)cs2)c2cc3c(cc2N1)OCO3` (stereo not given), 1.13.
Regarding `COc1ccccc1-c1c(C)nn2c(N(C)CCC#N)cc(C)nc12`, the fold change was -1.5.
On to `CC1CCCC(NS(=O)(=O)c2cccc3cccnc23)C1C` (stereo not given), for which the fold change was -3.72 (active).
The same measure, in the same setting: under `CCCCNS(=O)(=O)c1ccc(C)c(-c2nnc3c4ccccc4c(C)nn23)c1` stands -1.28; under `CC1CCN(S(=O)(=O)c2ccc3c(c2)N(CC(=O)N2CCOCC2)C(=O)CO3)CC1`, 1.44.
Same read-out and setting: under `c1cncc(Cc2nnc(N3CCC4(CC3)OCCO4)c3ccccc23)c1` stands -1.13.
On the same count and under the same terms, under `COCCN1C(=O)C(=O)/C(=C(\O)c2ccc(C)cc2)C12C(=O)N(C)c1ccccc12` (stereo not given) stands -1.06.
Take `COc1ccc(C2c3c(oc4ccc(F)cc4c3=O)C(=O)N2Cc2ccc3c(c2)OCO3)cc1` (stereo not given): the fold change is -1.27.
The same measure, in the same setting: the same measure for `Cn1c(=O)c(=O)n(C)c2cc(S(=O)(=O)N3CCCC3C(=O)Nc3nccs3)ccc21` (stereo not given): 1.15; for `O=c1cc(CSc2nnnn2-c2ccccc2)nc2nc[nH]n12`: -2.26 (active).
